# Article PMC11006913
# Numbering of substitutions follows the chain as printed.
# Experiments:
# Assay in all cases: PBM; 200 nM protein, PBS
# Conditions in all cases: dsDNA, one strand shown
# [1] = target: HOXC9 (Homo sapiens, UniProt P31274 178-260, K195R)
# [2] = target: ALX4 (Homo sapiens, UniProt Q9H161 200-286)
# [3] = target: ALX4 (Homo sapiens, UniProt Q9H161 200-286, Q225E)
# [4] = target: HOXC9 (Homo sapiens, UniProt P31274 178-260)
# [5] = target: ALX1 (Homo sapiens, UniProt Q15699 118-204, L144V)
# Sequence of ALX1 (Homo sapiens, UniProt Q15699 118-204, L144V) (Q15699 118-204 L144V): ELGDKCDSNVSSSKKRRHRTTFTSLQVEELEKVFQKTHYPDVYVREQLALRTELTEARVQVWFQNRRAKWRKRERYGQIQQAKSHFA
# [6] = target: HOXC9 (Homo sapiens, UniProt P31274 178-260, R193K)
# Sequence of HOXC9 (Homo sapiens, UniProt P31274 178-260, R193K) (P31274 178-260 R193K): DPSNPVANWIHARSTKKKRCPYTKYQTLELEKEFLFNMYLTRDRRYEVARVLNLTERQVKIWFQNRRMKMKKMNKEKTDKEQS
# [7] = target: ALX1 (Homo sapiens, UniProt Q15699 118-204, L144R)
# Sequence of ALX1 (Homo sapiens, UniProt Q15699 118-204, L144R) (Q15699 118-204 L144R): as the sequence (Q15699 118-204 L144V) above, with V27R counted along it
# [8] = target: HOXC9 (Homo sapiens, UniProt P31274 178-260, R222W)
# Sequence of HOXC9 (Homo sapiens, UniProt P31274 178-260, R222W) (P31274 178-260 R222W): as the sequence (P31274 178-260 R193K) above, with K16R, R45W counted along it
# [9] = target: ALX1 (Homo sapiens, UniProt Q15699 118-204)
# Sequence of ALX1 (Homo sapiens, UniProt Q15699 118-204) (Q15699 118-204): as the sequence (Q15699 118-204 L144V) above, with V27L counted along it
# [10] = target: PRRX1 (Homo sapiens, UniProt P54821 80-166, F113S)
# Sequence of PRRX1 (Homo sapiens, UniProt P54821 80-166, F113S) (P54821 80-166 F113S): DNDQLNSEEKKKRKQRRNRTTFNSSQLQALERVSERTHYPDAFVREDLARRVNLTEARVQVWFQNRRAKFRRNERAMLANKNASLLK
# [11] = target: PRRX1 (Homo sapiens, UniProt P54821 80-166)
# Sequence of PRRX1 (Homo sapiens, UniProt P54821 80-166) (P54821 80-166): as the sequence (P54821 80-166 F113S) above, with S34F counted along it
# [12] = target: HOXA4 (Homo sapiens, UniProt Q00056 201-287, W262R)
# Sequence of HOXA4 (Homo sapiens, UniProt Q00056 201-287, W262R) (Q00056 201-287 W262R): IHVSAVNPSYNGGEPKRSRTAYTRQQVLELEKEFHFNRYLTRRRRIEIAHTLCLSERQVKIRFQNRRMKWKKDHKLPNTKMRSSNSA
# [13] = target: HOXA4 (Homo sapiens, UniProt Q00056 201-287)
# Sequence of HOXA4 (Homo sapiens, UniProt Q00056 201-287) (Q00056 201-287): as the sequence (Q00056 201-287 W262R) above, with R62W counted along it
# [14] = target: HOXA4 (Homo sapiens, UniProt Q00056 201-287, W262F)
# Sequence of HOXA4 (Homo sapiens, UniProt Q00056 201-287, W262F) (Q00056 201-287 W262F): as the sequence (Q00056 201-287 W262R) above, with R62F counted along it
# [15] = target: HOXA7 (Homo sapiens, UniProt P31268 116-202)
# Sequence of HOXA7 (Homo sapiens, UniProt P31268 116-202) (P31268 116-202): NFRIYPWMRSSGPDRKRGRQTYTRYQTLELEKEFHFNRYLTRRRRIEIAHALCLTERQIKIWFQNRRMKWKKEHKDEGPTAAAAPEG
# [16] = target: HOXA7 (Homo sapiens, UniProt P31268 116-202, W177C)
# Sequence of HOXA7 (Homo sapiens, UniProt P31268 116-202, W177C) (P31268 116-202 W177C): as the sequence (P31268 116-202) above, with W62C counted along it
# [17] = target: NKX3-2 (Homo sapiens, UniProt P78367 192-278, P234S)
# Sequence of NKX3-2 (Homo sapiens, UniProt P78367 192-278, P234S) (P78367 192-278 P234S): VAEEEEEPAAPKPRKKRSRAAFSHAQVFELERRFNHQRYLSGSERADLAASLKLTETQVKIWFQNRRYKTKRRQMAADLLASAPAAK
# [18] = target: NKX3-2 (Homo sapiens, UniProt P78367 192-278)
# Sequence of NKX3-2 (Homo sapiens, UniProt P78367 192-278) (P78367 192-278): as the sequence (P78367 192-278 P234S) above, with S43P counted along it
# [19] = target: HOXC10 (Homo sapiens, UniProt Q9NYD6 254-340)
# Sequence of HOXC10 (Homo sapiens, UniProt Q9NYD6 254-340) (Q9NYD6 254-340): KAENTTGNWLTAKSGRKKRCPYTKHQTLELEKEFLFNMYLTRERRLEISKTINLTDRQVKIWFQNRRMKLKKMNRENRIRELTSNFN
# [20] = target: T1, PAX4 (Homo sapiens, UniProt O43316 9-242, R200K)
# T1 sequence: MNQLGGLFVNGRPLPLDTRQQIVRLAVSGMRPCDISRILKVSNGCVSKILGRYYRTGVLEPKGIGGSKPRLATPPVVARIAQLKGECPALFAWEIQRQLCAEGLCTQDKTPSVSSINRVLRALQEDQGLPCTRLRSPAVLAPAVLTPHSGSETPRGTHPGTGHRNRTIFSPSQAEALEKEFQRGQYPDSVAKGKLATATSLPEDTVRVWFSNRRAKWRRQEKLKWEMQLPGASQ
# [21] = target: T2, PAX4 (Homo sapiens, UniProt O43316 9-242)
# T2 sequence: T1 sequence with K192R
# [22] = target: ALX3 (Homo sapiens, UniProt O95076 139-225, N203Q)
# Sequence of ALX3 (Homo sapiens, UniProt O95076 139-225, N203Q) (O95076 139-225 N203Q): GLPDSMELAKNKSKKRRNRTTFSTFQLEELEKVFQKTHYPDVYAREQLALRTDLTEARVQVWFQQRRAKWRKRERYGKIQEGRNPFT
# [23] = target: T3, PAX4 (Homo sapiens, UniProt O43316 9-242, R200Q)
# T3 sequence: T1 sequence with K192Q
# [24] = target: T4, PAX4 (Homo sapiens, UniProt O43316 9-242, F177V)
# T4 sequence: T1 sequence with F169V, K192R
# [25] = target: HOXC10 (Homo sapiens, UniProt Q9NYD6 254-340, K271E)
# Sequence of HOXC10 (Homo sapiens, UniProt Q9NYD6 254-340, K271E) (Q9NYD6 254-340 K271E): as the sequence (Q9NYD6 254-340) above, with K18E counted along it
# [26] = target: ALX3 (Homo sapiens, UniProt O95076 139-225)
# Sequence of ALX3 (Homo sapiens, UniProt O95076 139-225) (O95076 139-225): as the sequence (O95076 139-225 N203Q) above, with Q65N counted along it
# [27] = target: T5, PAX4 (Homo sapiens, UniProt O43316 9-242, F177Y)
# T5 sequence: T1 sequence with F169Y, K192R
# [28] = target: ALX3 (Homo sapiens, UniProt O95076 139-225, L168Q)
# Sequence of ALX3 (Homo sapiens, UniProt O95076 139-225, L168Q) (O95076 139-225 L168Q): as the sequence (O95076 139-225 N203Q) above, with L30Q, Q65N counted along it
# [29] = target: ALX3 (Homo sapiens, UniProt O95076 139-225, L168V)
# Sequence of ALX3 (Homo sapiens, UniProt O95076 139-225, L168V) (O95076 139-225 L168V): as the sequence (O95076 139-225 N203Q) above, with L30V, Q65N counted along it
# [30] = target: T6, PAX4 (Homo sapiens, UniProt O43316 9-242, R227W)
# T6 sequence: T1 sequence with K192R, R219W
# [31] = target: ALX3 (Homo sapiens, UniProt O95076 139-225, N203S)
# Sequence of ALX3 (Homo sapiens, UniProt O95076 139-225, N203S) (O95076 139-225 N203S): as the sequence (O95076 139-225 N203Q) above, with Q65S counted along it
# Sequence of HOXC9 (Homo sapiens, UniProt P31274 178-260, K195R) (P31274 178-260 K195R): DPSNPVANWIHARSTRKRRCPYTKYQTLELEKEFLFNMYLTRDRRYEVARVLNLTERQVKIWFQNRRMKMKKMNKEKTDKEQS
# Sequence of HOXC9 (Homo sapiens, UniProt P31274 178-260) (P31274 178-260): as the sequence (P31274 178-260 R193K) above, with K16R counted along it
# Sequence of ALX4 (Homo sapiens, UniProt Q9H161 200-286) (Q9H161 200-286): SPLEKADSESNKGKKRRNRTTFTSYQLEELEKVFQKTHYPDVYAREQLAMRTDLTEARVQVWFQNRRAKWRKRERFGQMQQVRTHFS
# Sequence of ALX4 (Homo sapiens, UniProt Q9H161 200-286, Q225E) (Q9H161 200-286 Q225E): as the sequence (Q9H161 200-286) above, with Q26E counted along it
sequence,measurement,setting,value
CCAGTGGG,binding signal,[1],"9.58 upbm affinity estimate (log intensity, higher = more binding, comparable within an allelic series)"
same,binding signal,[2],"8.11 upbm affinity estimate (log intensity, higher = more binding, comparable within an allelic series)"
same,binding signal,[3],"8.16 upbm affinity estimate (log intensity, higher = more binding, comparable within an allelic series)"
same,binding signal,[4],"9.54 upbm affinity estimate (log intensity, higher = more binding, comparable within an allelic series)"
same,binding signal,[5],"6.51 upbm affinity estimate (log intensity, higher = more binding, comparable within an allelic series)"
same,binding signal,[6],"9.48 upbm affinity estimate (log intensity, higher = more binding, comparable within an allelic series)"
same,binding signal,[7],"6.46 upbm affinity estimate (log intensity, higher = more binding, comparable within an allelic series)"
same,binding signal,[8],"9.57 upbm affinity estimate (log intensity, higher = more binding, comparable within an allelic series)"
same,binding signal,[9],"6.33 upbm affinity estimate (log intensity, higher = more binding, comparable within an allelic series)"
CCCCTCAC,binding signal,[1],"9.6 upbm affinity estimate (log intensity, higher = more binding, comparable within an allelic series)"
same,binding signal,[10],"9.49 upbm affinity estimate (log intensity, higher = more binding, comparable within an allelic series)"
same,binding signal,[4],"9.72 upbm affinity estimate (log intensity, higher = more binding, comparable within an allelic series)"
same,binding signal,[6],"9.5 upbm affinity estimate (log intensity, higher = more binding, comparable within an allelic series)"
same,binding signal,[8],"9.75 upbm affinity estimate (log intensity, higher = more binding, comparable within an allelic series)"
same,binding signal,[11],"9.53 upbm affinity estimate (log intensity, higher = more binding, comparable within an allelic series)"
CATTTGGG,binding signal,[12],"10.1 upbm affinity estimate (log intensity, higher = more binding, comparable within an allelic series)"
same,binding signal,[13],"11.3 upbm affinity estimate (log intensity, higher = more binding, comparable within an allelic series)"
same,binding signal,[14],"10.3 upbm affinity estimate (log intensity, higher = more binding, comparable within an allelic series)"
CGTCAATA,binding signal,[12],"10.2 upbm affinity estimate (log intensity, higher = more binding, comparable within an allelic series)"
same,binding signal,[13],"10.9 upbm affinity estimate (log intensity, higher = more binding, comparable within an allelic series)"
CAAGCTCG,binding signal,[1],"9.46 upbm affinity estimate (log intensity, higher = more binding, comparable within an allelic series)"
same,binding signal,[15],"8.21 upbm affinity estimate (log intensity, higher = more binding, comparable within an allelic series)"
same,binding signal,[4],"9.49 upbm affinity estimate (log intensity, higher = more binding, comparable within an allelic series)"
same,binding signal,[6],"9.44 upbm affinity estimate (log intensity, higher = more binding, comparable within an allelic series)"
same,binding signal,[8],"9.62 upbm affinity estimate (log intensity, higher = more binding, comparable within an allelic series)"
same,binding signal,[16],"8.29 upbm affinity estimate (log intensity, higher = more binding, comparable within an allelic series)"
same,binding signal,[17],"10.3 upbm affinity estimate (log intensity, higher = more binding, comparable within an allelic series)"
same,binding signal,[18],"10.3 upbm affinity estimate (log intensity, higher = more binding, comparable within an allelic series)"
CACGATCA,binding signal,[12],"10.2 upbm affinity estimate (log intensity, higher = more binding, comparable within an allelic series)"
same,binding signal,[13],"11 upbm affinity estimate (log intensity, higher = more binding, comparable within an allelic series)"
same,binding signal,[14],"10.3 upbm affinity estimate (log intensity, higher = more binding, comparable within an allelic series)"
CAGCCTTC,binding signal,[1],"9.4 upbm affinity estimate (log intensity, higher = more binding, comparable within an allelic series)"
same,binding signal,[19],"9.83 upbm affinity estimate (log intensity, higher = more binding, comparable within an allelic series)"
same,binding signal,[20],"9.16 upbm affinity estimate (log intensity, higher = more binding, comparable within an allelic series)"
same,binding signal,[21],"9.3 upbm affinity estimate (log intensity, higher = more binding, comparable within an allelic series)"
same,binding signal,[4],"9.46 upbm affinity estimate (log intensity, higher = more binding, comparable within an allelic series)"
same,binding signal,[22],"7.71 upbm affinity estimate (log intensity, higher = more binding, comparable within an allelic series)"
same,binding signal,[23],"9.32 upbm affinity estimate (log intensity, higher = more binding, comparable within an allelic series)"
same,binding signal,[6],"9.41 upbm affinity estimate (log intensity, higher = more binding, comparable within an allelic series)"
same,binding signal,[24],"9.05 upbm affinity estimate (log intensity, higher = more binding, comparable within an allelic series)"
same,binding signal,[25],"9.85 upbm affinity estimate (log intensity, higher = more binding, comparable within an allelic series)"
same,binding signal,[26],"7.49 upbm affinity estimate (log intensity, higher = more binding, comparable within an allelic series)"
same,binding signal,[27],"9.15 upbm affinity estimate (log intensity, higher = more binding, comparable within an allelic series)"
same,binding signal,[28],"7.82 upbm affinity estimate (log intensity, higher = more binding, comparable within an allelic series)"
same,binding signal,[8],"9.69 upbm affinity estimate (log intensity, higher = more binding, comparable within an allelic series)"
same,binding signal,[29],"7.71 upbm affinity estimate (log intensity, higher = more binding, comparable within an allelic series)"
same,binding signal,[30],"9.26 upbm affinity estimate (log intensity, higher = more binding, comparable within an allelic series)"
same,binding signal,[31],"7.68 upbm affinity estimate (log intensity, higher = more binding, comparable within an allelic series)"
GGTAATAA,binding signal,[1],"12.4 upbm affinity estimate (log intensity, higher = more binding, comparable within an allelic series)"
same,binding signal,[19],"12.2 upbm affinity estimate (log intensity, higher = more binding, comparable within an allelic series)"
same,binding signal,[4],"12.6 upbm affinity estimate (log intensity, higher = more binding, comparable within an allelic series)"
same,binding signal,[6],"12.5 upbm affinity estimate (log intensity, higher = more binding, comparable within an allelic series)"
same,binding signal,[25],"11.9 upbm affinity estimate (log intensity, higher = more binding, comparable within an allelic series)"
same,binding signal,[8],"10.9 upbm affinity estimate (log intensity, higher = more binding, comparable within an allelic series)"
